The values below come from PubChem BioAssay (EPA / NIEHS).

The structures appear in SMILES notation. The source made the active and inactive calls. Rule for the calls: active = hit-call score of the fitted dose curve at least 0.9, where 1 is the maximum; inactive = score below 0.9.

Read-out in assay [1]: TIMP metallopeptidase inhibitor 1 (TIMP1), TIMP1 (gene 7076)
Description: BSK_hDFCGF_TIMP1: BioMAP Diversity Plus: hDFCGF Assay for TIMP metallopeptidase inhibitor 1 (TIMP1) Biomarker Activity (AID 2283062). Conditions: primary human foreskin fibroblasts; actives raise or lower the signal. Summed up: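 Fibroblasts from human foreskin are treated with test chemical and harvested at 24 h. TIMP-1 is quantified by ELISA, and gain or loss of signal is scored against DMSO.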

Read-out in assay [2]: Monokine induced gamma interferon (MIG), CXCL9 (gene 4283)
As to the kind of experiment: BSK_hDFCGF_MIG: BioMAP Diversity Plus: hDFCGF Assay for Monokine induced gamma interferon (MIG) Biomarker Activity (AID 2283063). As to conditions: primary human foreskin fibroblasts; actives raise or lower the signal. Summed up: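 MIG signal, determined by ELISA, reflects 24 h chemical exposure of human skin primary fibroblasts. DMSO serves as negative control and baseline.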

Read-out in assay [3]: Matrix Metallopeptidase 1 (MMP1), MMP1 (gene 4312)
Description: BSK_hDFCGF_MMP1: BioMAP Diversity Plus: hDFCGF Assay for Matrix Metallopeptidase 1 (MMP1) Biomarker Activity (AID 2283064). Conditions: primary human foreskin fibroblasts; actives raise or lower the signal. An outline of the steps: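 ELISA read-out of MMP1 from human foreskin fibroblasts (primary skin cells), 24 h post-dose. Gain or loss of signal was fitted bidirectionally versus DMSO negative control; cytotoxicity was checked by SRB in parallel cultures.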

Read-out in assay [4]: Vascular cell adhesion molecule 1 (VCAM1), VCAM1 (gene 7412)
Description: BSK_hDFCGF_VCAM1: BioMAP Diversity Plus: hDFCGF Assay for Vascular cell adhesion molecule 1 (VCAM1) Biomarker Activity (AID 2283065). Conditions: primary human foreskin fibroblasts; actives raise or lower the signal. Summed up:
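Cells are dosed, cultured for 24 h, then VCAM-1 is quantified by ELISA; signal increases and decreases are both fitted relative to DMSO.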

Read-out in assay [5]: Plasminogen activator inhibitor-1 (PAI1), SERPINE1 (gene 5054)
Description: BSK_hDFCGF_PAI1: BioMAP Diversity Plus: hDFCGF Assay for Plasminogen activator inhibitor-1 (PAI1) Biomarker Activity (AID 2283066). As to conditions: primary human foreskin fibroblasts; actives raise or lower the signal. Summed up:
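Human skin fibroblast cultures receive chemical for 24 h before PAI-1 is measured by ELISA; signal changes are fitted bidirectionally against DMSO-treated wells.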

Read-out in assay [6]: Intercellular Adhesion Molecule 1 (ICAM1), ICAM1 (gene 3383)
As to the kind of experiment: BSK_KF3CT_ICAM1: BioMAP Diversity Plus: KF3CT Assay for Intercellular Adhesion Molecule 1 (ICAM1) Biomarker Activity (AID 2283067). Conditions: primary human keratinocytes with fibroblasts; actives raise or lower the signal. An outline of the steps:
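Dose the keratinocyte/fibroblast co-culture, wait 24 h, measure ICAM-1 by ELISA, then fit increases or decreases against DMSO. Cytotoxicity is checked in parallel cultures by SRB total-protein staining.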

Read-out in assay [7]: Interferon-gamma inducible Protein 10 (IP10), CXCL10 (gene 3627)
As to the kind of experiment: BSK_KF3CT_IP10: BioMAP Diversity Plus: KF3CT Assay for Interferon-gamma inducible Protein 10 (IP10) Biomarker Activity (AID 2283068). Conditions: primary human keratinocytes with fibroblasts; actives raise or lower the signal. Summed up: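 ELISA read-out of IP-10 after 24 h chemical dosing of human skin primary co-culture (keratinocytes, foreskin fibroblasts). Gain or loss of signal relative to DMSO, bidirectional curve fit.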

Assay [8] can be described thus: BSK_KF3CT_SRB: Viability Assessment in the BioMAP Diversity Plus: KF3CT Assay (AID 2283069). As to conditions: primary human keratinocytes with fibroblasts. An outline of the steps:
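SRB read-out at 560 nm (0.1% stain, TCA-fixed cells) gauges overt cytotoxicity in a human skin keratinocyte–fibroblast co-culture 24 h post-dosing. Signal change was fitted bidirectionally relative to DMSO control.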

Read-out in assay [9]: Interleukin-1 alpha (IL1a), IL1A (gene 3552)
Description: BSK_KF3CT_IL1a: BioMAP Diversity Plus: KF3CT Assay for Interleukin-1 alpha (IL1a) Biomarker Activity (AID 2283070). As to conditions: primary human keratinocytes with fibroblasts; actives raise or lower the signal. Summed up:
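Primary skin co-culture (keratinocytes, foreskin fibroblasts), 24 h exposure; ELISA for IL-1a; bidirectional curve fit vs DMSO.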

Read-out in assay [10]: Transforming growth factor beta 1 (TGFb1), TGFB1 (gene 7040)
As to the kind of experiment: BSK_KF3CT_TGFb1: BioMAP Diversity Plus: KF3CT Assay for Transforming growth factor beta 1 (TGFb1) Biomarker Activity (AID 2283072). Conditions: primary human keratinocytes with fibroblasts; actives raise or lower the signal. Summed up:
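TGF-b1 ELISA on a 24 h dosed co-culture of human keratinocytes and foreskin fibroblasts; cytotoxicity tracked in parallel cultures by SRB staining.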

Read-out in assay [11]: C-C motif chemokine 2 (Homo sapiens) (UniProt P13500)
Description: BSK_KF3CT_MCP1: BioMAP Diversity Plus: KF3CT Assay for Monocyte Chemoattractant Protein 1 (MCP1/CCL2) Biomarker Activity (AID 2283073). Conditions: primary human keratinocytes with fibroblasts; actives raise or lower the signal. Summed up:
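Keratinocytes and foreskin fibroblasts were co-cultured, dosed with chemical, and sampled 24 h later. MCP-1 was quantified by ELISA, and the endpoint was analyzed with bidirectional fitting using DMSO as negative control.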

Read-out in assay [12]: Matrix Metallopeptidase 9 (MMP9), MMP9 (gene 4318)
As to the kind of experiment: BSK_KF3CT_MMP9: BioMAP Diversity Plus: KF3CT Assay for Matrix Metallopeptidase 9 (MMP9) Biomarker Activity (AID 2283074).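 For AC50: MMP9 protein level quantified by ELISA in the co-culture.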 As to conditions: primary human keratinocytes with fibroblasts; actives raise or lower the signal. An outline of the steps:
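ELISA read-out of MMP-9 at 24 h post-dosing in a co-culture of human skin keratinocytes and foreskin fibroblasts. Gain or loss of signal was fitted in both directions against DMSO.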

Read-out in assay [13]: urokinase plasminogen activator (uPA), PLAU (gene 5328)
As to the kind of experiment: BSK_KF3CT_uPA: BioMAP Diversity Plus: KF3CT Assay for urokinase plasminogen activator (uPA) Biomarker Activity (AID 2283075). Conditions: primary human keratinocytes with fibroblasts; actives raise or lower the signal. An outline of the steps: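 Skin co-culture (keratinocytes + foreskin fibroblasts), human primary; 24 h post-dose; uPA by ELISA; gain/loss fit vs DMSO baseline.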

Read-out in the next assay: CD40, CD40 (gene 958)
As to the kind of experiment: BSK_LPS_CD40: BioMAP Diversity Plus: LPS Assay for CD40 Biomarker Activity (AID 2283076). As to conditions: primary human HUVEC with PBMC; actives raise or lower the signal. Summed up: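 CD40 signal, measured by ELISA, is fitted in both directions relative to DMSO vehicle. The system is an LPS-driven human vascular primary co-culture of endothelial cells and PBMC, sampled 24 h after compound addition.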

Read-out in assay [14]: E-selectin (Homo sapiens) (UniProt P16581)
As to the kind of experiment: BSK_LPS_Eselectin: BioMAP Diversity Plus: LPS Assay for Eselectin Biomarker Activity (AID 2283077). Conditions: primary human HUVEC with PBMC; actives raise or lower the signal. Summed up: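 Signal of E-selectin, detected by ELISA, served as the endpoint; cells were umbilical vein endothelium with PBMC, read 24 h after treatment. DMSO defined baseline, and both increases and decreases were fitted.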

Read-out in assay [15]: Interleukin-8 (IL8), CXCL8 (gene 3576)
As to the kind of experiment: BSK_LPS_IL8: BioMAP Diversity Plus: LPS Assay for Interleukin-8 (IL8) Biomarker Activity (AID 2283078). Conditions: primary human HUVEC with PBMC; actives raise or lower the signal. Summed up: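 Endothelial cells and PBMC from human donors are co-cultured, treated with chemicals and LPS, then assayed for IL-8 by ELISA after 24 h. Parallel SRB staining (0.1% SRB after 10% TCA fixation, 560 nm) flags cytotoxicity.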

Assay [16] in a line: BSK_LPS_SRB: Viability Assessment in the BioMAP Diversity Plus: LPS Assay (AID 2283079).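 Note: total protein by sulforhodamine B absorbance as a cytotoxicity measure; measured one day after compound addition.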 Conditions: primary human HUVEC with PBMC. An outline of the steps: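 Overt cytotoxicity was gauged by sulforhodamine B total-protein staining in a primary human vascular endothelial and mononuclear cell co-culture 24 h post-dosing. Activity was fitted in both directions relative to DMSO.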

Read-out in assay [17]: Interleukin-1 alpha (IL1a), IL1A (gene 3552)
As to the kind of experiment: BSK_LPS_IL1a: BioMAP Diversity Plus: LPS Assay for Interleukin-1 alpha (IL1a) Biomarker Activity (AID 2283080). Conditions: primary human HUVEC with PBMC; actives raise or lower the signal. Summed up:
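Measured: IL-1 alpha via ELISA at 24 h in LPS-activated human umbilical vein endothelium–PBMC co-culture. Baseline: DMSO, bidirectional fitting.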

Read-out in assay [18]: TIMP metallopeptidase inhibitor 2 (TIMP2), TIMP2 (gene 7077)
Description: BSK_KF3CT_TIMP2: BioMAP Diversity Plus: KF3CT Assay for TIMP metallopeptidase inhibitor 2 (TIMP2) Biomarker Activity (AID 2283071). Conditions: primary human keratinocytes with fibroblasts; actives raise or lower the signal. Summed up:
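Measurements come from ELISA detection of TIMP-2 at 24 hours in a dosed human keratinocyte and foreskin fibroblast co-culture. DMSO serves as negative control and baseline.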

Read-out in assay [19]: Monocyte Chemoattractant Protein-1 (MCP1), CCL2 (gene 6347)
As to the kind of experiment: BSK_LPS_MCP1: BioMAP Diversity Plus: LPS Assay for Monocyte Chemoattractant Protein-1 (MCP1) Biomarker Activity (AID 2283081). Conditions: primary human HUVEC with PBMC; actives raise or lower the signal. An outline of the steps: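 LPS-stimulated HUVEC/PBMC co-culture; chemical, 24 h; MCP-1 by ELISA; bidirectional fit vs DMSO; cytotoxicity via SRB (0.1% stain, 10% TCA fix, 560 nm) in parallel wells.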

The AC50 is the midpoint of the concentration-response curve, whichever way the signal moves.

Sequence of E-selectin (Homo sapiens) (P16581 whole entry, looked up): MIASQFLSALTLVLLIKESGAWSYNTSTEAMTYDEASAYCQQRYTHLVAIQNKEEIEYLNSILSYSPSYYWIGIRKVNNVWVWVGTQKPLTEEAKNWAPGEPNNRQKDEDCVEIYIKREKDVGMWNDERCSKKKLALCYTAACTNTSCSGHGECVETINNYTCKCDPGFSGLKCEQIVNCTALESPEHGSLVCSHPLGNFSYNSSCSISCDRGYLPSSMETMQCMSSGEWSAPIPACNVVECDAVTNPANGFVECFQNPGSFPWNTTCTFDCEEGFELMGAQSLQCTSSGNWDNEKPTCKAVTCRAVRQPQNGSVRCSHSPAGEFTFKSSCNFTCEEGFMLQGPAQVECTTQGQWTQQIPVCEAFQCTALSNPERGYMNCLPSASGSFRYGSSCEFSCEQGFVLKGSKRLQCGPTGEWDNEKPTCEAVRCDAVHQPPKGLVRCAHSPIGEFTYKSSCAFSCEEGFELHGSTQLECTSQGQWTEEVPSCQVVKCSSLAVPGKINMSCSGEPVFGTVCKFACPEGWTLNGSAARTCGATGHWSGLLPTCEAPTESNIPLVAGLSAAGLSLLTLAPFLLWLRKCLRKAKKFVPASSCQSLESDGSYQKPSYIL

Turning to `O=C(N[C@H](c1ccccc1)[C@@H]1CN2CCC1CC2)c1c(Cl)ccc(C(F)(F)F)c1Cl`, the outcome in [1], in [2], in assay [3], in assay [4], in [5] and in assay [11] was inactive. Besides, the outcome in assay [14] and in assay [17] was inactive. Besides, the AC50 in [6] was 49.6 µM (active); in [7], 49 µM (active); in assay [8] it was 44.6 µM (active); in assay [9], 47.9 µM (active); in assay [10], 48.7 µM (active); in [12], 41.7 µM (active). Besides, the AC50 in assay [13] is 42.7 µM (active); in the assay with CD40, CD40 (gene 958), 19.5 µM (active); in assay [15], 7.76 µM (active); in [16], 29.7 µM (active).
As to `CC(O)CCO` (stereo unspecified), the outcome in assay [1], in assay [2], in assay [3], in assay [4], in [5] and in [6] was inactive. The outcome in [7], in assay [8], in assay [9], in [18], in [10] and in [11] was inactive. Besides, the outcome in assay [12] is “inactive”; in assay [13] it was “inactive”; with CD40, CD40 (gene 958), “inactive”; in [14] it was “inactive”; in [15], “inactive”; in assay [16] it was “inactive”. Besides, the result in assay [17] and in assay [19] was inactive.
Consider `CCCCCCCCOC(=O)c1ccc(C(=O)OCCCCCCCC)c(C(=O)OCCCCCCCC)c1`, for which the outcome in assay [1], in assay [2], in assay [3], in [4], in assay [6] and in assay [7] was inactive. For the same compound, the outcome in [8], in [9], in assay [18], in [10], in assay [11] and in assay [12] was inactive. For the same compound, the outcome is “inactive” in [13]; “inactive” in the assay with CD40, CD40 (gene 958); “inactive” in assay [14]; “inactive” in [15]; “inactive” in [16]; “inactive” in assay [17].
Turning to `N#CC(Br)Br`, the result in [1], in assay [2], in assay [3], in assay [4], in assay [5] and in assay [6] was inactive. In addition, the result in assay [7], in assay [8], in assay [9], in assay [18], in assay [10] and in assay [11] was inactive. For the same compound, the outcome in assay [12] was “inactive”; in [13], “inactive”; with CD40, CD40 (gene 958) it was “inactive”; in assay [14], “inactive”; in [15], “inactive”; in assay [16], “inactive”. Besides, the result in assay [17] and in assay [19] was inactive.
